From PubChem
Hits are enriched below; roughly 3.4% of the tested compounds scored in any of these assays.
MEKK2mut PB1 HTS = signal of MEK5 binding to mutant human MEKK2 PB1 domain; percent response, % at 10 µM; hit rate 0.35% among 290,000; bead flow cytometry, Alexa488-MEK5 binding to MEKK2 mutant; in the data active = percent response above about 24%, passing the limit was not always enough
MEKK2wt PB1 HTS = raises or lowers MEK5 binding to wildtype human MEKK2 PB1 domain; hit rate 1.1% among 290,000; bead flow cytometry, Alexa488-MEK5 binding to MEKK2 WT; actives lie on both sides; binding response (% of control), % at 10 µM; in the data active = binding response below about 67% or above about 130%
NTR1 ag = activates human neurotensin receptor 1; P30989; NTR1-U2OS beta-arrestin-GFP spot imaging, agonist mode; activation, % at 20 µM; hit rate 0.17% among 330,000; AID 493036;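 active = activation at or above 40% of the spot to cytoplasm intensity ratio, with at least 20 cells analyzed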
ANO1 block = blocks the mouse calcium-activated chloride channel TMEM16A; Q8BHY3; hit rate 1.2% among 310,000; AID 588511; HEK293 TMEM16A/YFP iodide influx fluorescence, ionomycin; normalized B-score (activity score, 25-100; higher = stronger inhibition) at 10 µM;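 active = ratio plate-corrected score three or more library SD toward inhibition, starting fluorescence score within five deviations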;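 also: score derived from kinetic fluorescence span divided by baseline fluorescence per well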
MEKK3 PB1 HTS = raises or lowers MEK5 binding to the human MEKK3 PB1 domain. Q99759. bead-based flow cytometry, Alexa488-MEK5 binding to MEKK3; actives lie on both sides; 0 = blocked by unlabeled MEK5, 100 = vehicle. binding response (% of control), % at 10 µM. hit rate 1.4% among 290,000;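 active = binding response more than 3 SD above or below the average of its plate-row segment, actives on both sides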;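 also: Alexa488 bead fluorescence after subtracting the streptavidin-only scavenger bead signal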
Target sequence (Q99759 whole entry, looked up, the tested form may be a part): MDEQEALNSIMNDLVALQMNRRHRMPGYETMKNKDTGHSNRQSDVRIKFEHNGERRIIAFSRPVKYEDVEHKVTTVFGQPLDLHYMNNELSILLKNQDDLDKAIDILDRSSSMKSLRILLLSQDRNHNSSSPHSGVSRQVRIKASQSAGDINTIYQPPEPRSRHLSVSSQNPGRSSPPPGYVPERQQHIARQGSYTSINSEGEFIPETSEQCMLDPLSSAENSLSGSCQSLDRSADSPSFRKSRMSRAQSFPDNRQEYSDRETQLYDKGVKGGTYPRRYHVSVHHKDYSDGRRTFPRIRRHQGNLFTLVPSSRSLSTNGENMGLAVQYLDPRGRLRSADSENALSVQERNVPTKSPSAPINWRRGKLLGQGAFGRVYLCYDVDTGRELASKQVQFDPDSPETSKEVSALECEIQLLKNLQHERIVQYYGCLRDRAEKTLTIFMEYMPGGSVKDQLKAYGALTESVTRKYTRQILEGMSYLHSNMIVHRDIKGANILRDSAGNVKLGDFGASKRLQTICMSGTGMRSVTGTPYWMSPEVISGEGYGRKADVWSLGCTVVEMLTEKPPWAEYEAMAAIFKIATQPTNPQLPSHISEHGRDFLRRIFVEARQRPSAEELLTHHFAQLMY
ANO1 activ = activates or potentiates the mouse TMEM16A chloride channel | Q8BHY3 | HEK293 TMEM16A/YFP-H148Q/I152L, iodide quench fluorescence; stronger effect = lower value | B-score at 10 µM | hit rate 0.3% among 340,000;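 active = fluorescence-ratio B-score plate-corrected deviation score at least 3 library SD below zero, with starting fluorescence score within 5 deviations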;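 also: channel opened by trigger with iodide after compound preincubation; score built on the fluorescence ratio of max minus min over baseline; more negative score means more quench and so TMEM16A activation or potentiation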
MEKK2wt confirm = raises or lowers MEK5 binding to wildtype human MEKK2, retest | AID 1892 | hit rate 2.4% among 5,900 | binding response (% of control), % at 10 µM | bead flow cytometry, Alexa488-MEK5 binding to MEKK2 WT; actives lie on both sides | shares compounds with MEKK3 PB1 HTS; in the data active = binding response below about 16% or above about 210%; inactive = in between
MEKK2mut-MEK5 = signal of MEK5 binding to mutant human MEKK2, retest. AID 1893. bead flow cytometry, Alexa488-MEK5 binding to MEKK2 mutant. shares compounds with MEKK3 PB1 HTS. hit rate 2% among 5,900. percent response, % at 10 µM; in the data active = percent response mostly above about 71%, no sharp cut-off; inactive = mostly below about 38%;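 also: higher means compound restores mutant binding toward wildtype level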
MEKK3 confirm = MEKK3-MEK5 PB1 inhibition, single concentration confirmation; bead flow cytometry, Alexa488-MEK5 binding to MEKK3; stronger effect = lower value; AID 1894; hit rate 1.8% among 5,900; binding response (% of control), % at 10 µM; shares compounds with MEKK3 PB1 HTS;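 active = binding response below 72% of control, or above a set upper limit, though filed actives all read lower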
Numbers stand for hits; - = inactive; . = no result shown; [ ] = another dose, or the depositor's remark.

SMILES | MEKK2mut PB1 HTS | MEKK2wt PB1 HTS | NTR1 ag | ANO1 block | MEKK3 PB1 HTS | ANO1 activ | MEKK2wt confirm | MEKK2mut-MEK5 | MEKK3 confirm
Cc1cc(C)n2nc(Nc3ccccc3)cc2n1 | - | - | - | - | 81[inhibitor] | - | - | - | -
O=C(NNc1c(Cl)cncc1Cl)c1sccc1Cl | - | - | - | - | 132 | - | - | - | -
CC(C)C(NC(=S)NCc1ccccc1)C(=O)O (stereo unspecified) | - | 43[inhibitor] | - | - | 34[inhibitor] | - | - | - | -
CCOC(=O)C1CCN(Cc2ccc(OCc3ccccc3)c(OC)c2)CC1 | - | - | - | - | - | - | . | . | .
CCN(CCNC(=O)C1CCN(Cc2nc(-c3ccc(Cl)cc3)oc2C)CC1)c1ccccc1 | - | 163 | - | 100 | - | - | - | - | -
Cc1noc(C)c1C(=O)NNc1ccc(C(C)C)cc1 | - | - | - | - | - | - | . | . | .
COc1ccc(-c2nc(-c3ccccc3)nc(N3CCN(C)CC3)c2C#N)cc1 | - | 152 | - | - | - | - | - | - | -
Cc1cccc(N(Cc2ccccc2)C(=O)CN2C(=O)NC3(CCCCC3C)C2=O)c1 (stereo unspecified) | . | . | - | . | . | - | . | . | .
COc1ccc(NC(=O)CC(Cc2ccccc2)C(=O)O)cc1 (stereo unspecified) | - | - | - | - | - | - | . | . | .
CCOC(=O)/C(C#N)=C/c1cc2ccccc2nc1N1CCOCC1 | - | - | - | - | 66[inhibitor] | - | - | - | -
CCCCCCc1cc2cc(S(=O)(=O)c3ccc(F)cc3)c(=O)oc2cc1O | - | - | - | - | 138 | - | - | - | -
C[C@H](CO)N1C[C@H](C)[C@H](CN(C)CC2CCCCC2)Oc2ccc(NS(=O)(=O)c3ccc(F)cc3)cc2CC1=O | . | . | - | . | . | - | . | . | .
COc1ccc(C(C(=O)Nc2ccc(C(C)C)cc2)N(C)C(=O)c2ccc(=O)[nH]c2)cc1 (stereo unspecified) | - | - | - | - | - | - | . | . | .
CC(Cc1cccs1)NC(=S)Nc1ccc(Cl)c(Cl)c1 (stereo unspecified) | - | - | - | - | - | - | . | . | .
CCN(CC)CCNC(=O)CCN1N=C(c2ccccc2)CCC1=O | - | - | - | - | - | - | . | . | .
CCNC(=S)N(CCc1c(C)[nH]c2ccc(F)cc12)Cc1cccnc1 | 35.0 | - | - | - | - | - | - | - | -
CC(O)Cc1cn([C@@H](CCCCNC(=O)OC(C)(C)C)C(=O)N2CCN(C(=O)OC(C)(C)C)CC2)nn1 (stereo partly specified) | - | - | - | - | - | - | . | . | .
Cc1ccc(C(=O)N/N=c2\sc3ccccc3n2C)cc1 | - | - | - | - | 136.0 | - | - | - | -
CCCCCCCCCCOC(=O)Cn1c(COc2ccc(Cl)cc2)[n+](C)c2ccccc21 | 101 | 349 | - | - | - | - | - | - | -
C/C(=N\Nc1ccc(C(F)(F)F)cn1)c1ccncc1 | - | - | - | - | - | - | . | . | .
NC1=NC[C@@H](Cc2ccc(O)cc2)N1CCCCC1CCCCC1 | - | 134 | - | - | - | - | - | - | -
CN(Cc1ccc(OCC(O)CN2CCCCC2)cc1)Cc1ccnc2ccccc12 (stereo unspecified) | - | 148.0 | . | . | - | - | - | - | -
CCCn1c(SCC(=O)Nc2cc(Cl)ccc2Cl)n[nH]c1=O | - | - | - | - | - | - | . | . | .
Nc1ccccc1Nc1cc(-c2ccccc2)nn1-c1cccc(Cl)c1 | - | - | - | - | 141 | - | - | - | -
CC(C)CCNC(=O)C(c1ccc(O)cc1)N(Cc1ccco1)C(=O)CCC(=O)Nc1nccs1 (stereo unspecified) | - | - | - | - | - | - | . | . | .
SMILES | MEKK2mut PB1 HTS | MEKK2wt PB1 HTS | NTR1 ag | ANO1 block | MEKK3 PB1 HTS | ANO1 activ | MEKK2wt confirm | MEKK2mut-MEK5 | MEKK3 confirm
COCCn1c(SCC(=O)NCCCN2CCCC2=O)nc2ccccc2c1=O | . | . | - | . | . | - | . | . | .
COc1ccc(-n2c(C)cc(C(=O)COC(=O)Cc3n[nH]c(=O)c4ccccc34)c2C)cc1 | - | - | - | - | - | - | . | . | .
Cc1ccc(C(=O)NCCN2C3=NC[C@H](C(C)C)N3C[C@H]2Cc2ccc(O)cc2)cc1Br | - | 145 | - | - | - | - | - | - | -
Cc1ccc(C2=NN(S(C)(=O)=O)C(c3ccc4c(c3)OCO4)C2)cc1 (stereo unspecified) | - | . | - | - | 10[inhibitor] | - | - | - | -
C#CCOCCOCCOCCNc1nc(N2CCN(C(=O)[C@H]([C@@H](C)CC)n3cc([C@@H](N)CO)nn3)CC2)nc(N2CCN(C(=O)[C@H](CCCCN)n3cc([C@@H](N)C(C)CC)nn3)CC2)n1 (stereo partly specified) | - | - | - | - | - | - | . | . | .
CCOC(=O)C1CCN(C(=O)c2ccc(N(C)S(=O)(=O)c3ccc(OC)cc3)cc2)CC1 | - | - | - | - | - | - | . | . | .
COc1ccc(NC(=O)COc2ccc(C)cc2)c([N+](=O)[O-])c1 | - | - | - | - | - | . | . | . | .
Cc1nn(CC(=O)NC(C)C)c(C)c1[N+](=O)[O-] | - | - | - | - | 69[inhibitor] | - | - | - | -
O=C(C[n+]1ccc(C(=O)NCCCO)cc1)c1cccc(Br)c1 | - | - | - | - | 130 | - | - | - | -
Cc1cccc(C(=O)Nc2sc(C)c(-c3ccccc3)c2C#N)c1 | - | - | - | - | - | - | . | . | .
CCCN(CCC)c1cc(Cl)nc(N)n1 | - | - | - | - | - | - | . | . | .
CCC1CCc2sc(C(=O)NC3CCN(Cc4ccccc4)CC3)cc2C1 (stereo unspecified) | . | . | - | - | . | - | . | . | .
Cc1cc(O)c(C(C)C)cc1N=Cc1ccccc1[N+](=O)[O-] | . | . | . | . | . | - | . | . | .
Cc1ccc(-c2cc3ccccc3nc2N2CCOCC2)cc1 | - | - | - | - | 75[inhibitor] | - | - | - | -
CCOC(=O)C1(CCOc2ccccc2)CCN(Cc2cccc(F)c2)CC1 | - | - | - | - | - | - | . | . | .
COc1ccc(C(C(=O)NC2CCCCC2)N(C(=O)c2sc(C)nc2C)c2ccc(OC)cc2)cc1 (stereo unspecified) | - | - | - | - | 46[inhibitor] | - | - | - | -
